Here are results for five compounds from PubChem BioAssay (EPA / NIEHS).

Read-out in assay [1]: Vascular endothelial growth factor receptor 2 (Homo sapiens) (UniProt P35968)
Nature of the assay: BSK_4H_VEGFRII: BioMAP Diversity Plus: 4H Assay for Vascular endothelial growth factor receptor 2 (VEGFR2) Biomarker Activity (AID 2283031).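 On AC50: cell-surface VEGFR2 protein level quantified by ELISA.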 As to conditions: primary human endothelial cells (HUVEC); actives raise or lower the signal. The method in brief:
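In this multiplexed HUVEC system, biomarker ELISA was performed after 24 h chemical exposure. Parallel SRB staining (TCA fixation, 560 nm) tracked cytotoxicity; DMSO served as baseline.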

Read-out in assay [2]: Human Leukocyte Antigen - DR isotype (HLADR), HLA-DRA (gene 3122)
Nature of the assay: BSK_BE3C_HLADR: BioMAP Diversity Plus: BE3C Assay for Human Leukocyte Antigen - DR isotype (HLADR) Biomarker Activity (AID 2283032). As to conditions: primary human bronchial epithelial cells; actives raise or lower the signal. The method in brief:
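Chemicals are dosed onto BE3C bronchial epithelial cultures of human origin and left 24 h. HLA-DR is then measured by ELISA, and the endpoint is fitted in both directions using DMSO as the activity baseline.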

Read-out in assay [3]: Vascular cell adhesion molecule 1 (VCAM1), VCAM1 (gene 7412)
The assay can be described thus: BSK_4H_VCAM1: BioMAP Diversity Plus: 4H Assay for Vascular cell adhesion molecule 1 (VCAM1) Biomarker Activity (AID 2283033).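 On outcome: cell-surface VCAM-1 protein measured by ELISA.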 As to conditions: primary human endothelial cells (HUVEC); actives raise or lower the signal. The gist of the method:
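Chemicals are added to primary human umbilical vein endothelial cells. After 24 h, VCAM-1 levels are measured by ELISA. Values come from bidirectional fitting referenced to DMSO.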

Read-out in assay [4]: Interferon-gamma inducible Protein 10 (IP10), CXCL10 (gene 3627)
The assay can be described thus: BSK_BE3C_IP10: BioMAP Diversity Plus: BE3C Assay for Interferon-gamma inducible Protein 10 (IP10) Biomarker Activity (AID 2283034). As to conditions: primary human bronchial epithelial cells; actives raise or lower the signal. The gist of the method: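 IP-10 quantified by ELISA serves as the endpoint. Cells: primary human bronchial epithelium, read 24 h after compound addition. Activity is derived by bidirectional fitting with DMSO as negative control.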

Read-out in assay [5]: Monokine induced gamma interferon (MIG), CXCL9 (gene 4283)
The assay can be described thus: BSK_BE3C_MIG: BioMAP Diversity Plus: BE3C Assay for Monokine induced gamma interferon (MIG) Biomarker Activity (AID 2283035).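 On outcome: MIG protein measured by ELISA in BE3C cultures after 24 h of dosing.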 As to conditions: primary human bronchial epithelial cells; actives raise or lower the signal. The gist of the method:
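ELISA quantified MIG after 24 h exposure of primary bronchial epithelial cultures, analysed in both directions relative to DMSO. Cytotoxicity tracked in parallel cultures by sulforhodamine B staining.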

Read-out in assay [6]: Transforming growth factor beta 1 (TGFb1), TGFB1 (gene 7040)
Nature of the assay: BSK_BE3C_TGFb1: BioMAP Diversity Plus: BE3C Assay for Transforming growth factor beta 1 (TGFb1) Biomarker Activity (AID 2283036;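 on outcome: TGF-b1 protein level measured by ELISA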). As to conditions: primary human bronchial epithelial cells; actives raise or lower the signal. The method in brief:
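Bronchial epithelial primary cells are treated with test chemical, then TGF-b1 is quantified by ELISA after 24 hours. Values derive from bidirectional fitting against DMSO, with cytotoxicity checked by SRB staining in parallel cultures.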

Read-out in assay [7]: Plasminogen activator inhibitor-1 (PAI1), SERPINE1 (gene 5054)
Nature of the assay: BSK_BE3C_PAI1: BioMAP Diversity Plus: BE3C Assay for Plasminogen activator inhibitor-1 (PAI1) Biomarker Activity (AID 2283037). As to conditions: primary human bronchial epithelial cells; actives raise or lower the signal. The method in brief: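 Values derive from bidirectional fitting against DMSO baseline of PAI-1 levels, measured by ELISA in human bronchial epithelial cells 24 h after compound addition.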

Read-out in assay [8]: urokinase plasminogen activator (uPA), PLAU (gene 5328)
The assay can be described thus: BSK_BE3C_uPA: BioMAP Diversity Plus: BE3C Assay for urokinase plasminogen activator (uPA) Biomarker Activity (AID 2283038).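 On outcome: uPA protein level quantified by ELISA in cell cultures; uPA read one day after compound addition.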 As to conditions: primary human bronchial epithelial cells; actives raise or lower the signal. The method in brief:
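Using confluent primary human lung bronchial epithelial cultures, we dosed chemicals, waited 24 h, then ran a uPA ELISA, fitting bidirectionally against DMSO.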

Read-out in assay [9]: Urokinase-type plasminogen activator receptor (uPAR), PLAUR (gene 5329)
Nature of the assay: BSK_BE3C_uPAR: BioMAP Diversity Plus: BE3C Assay for Urokinase-type plasminogen activator receptor (uPAR) Biomarker Activity (AID 2283039).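 On outcome: uPAR protein level measured by ELISA on the cells; cells exposed to compound for one day before measurement.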 As to conditions: primary human bronchial epithelial cells; actives raise or lower the signal. The method in brief: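 Steps: dose human primary bronchial epithelial cells, incubate 24 h, measure uPAR by ELISA, then fit gain- or loss-of-signal response bidirectionally relative to DMSO.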

Read-out in assay [10]: Interleukin-6 (IL6), IL6 (gene 3569)
The assay can be described thus: BSK_CASM3C_IL6: BioMAP Diversity Plus: CASM3C Assay for Interleukin-6 (IL6) Biomarker Activity for (AID 2283040). As to conditions: primary human coronary artery smooth muscle cells; actives raise or lower the signal.

Read-out in assay [11]: Tissue plasminogen activator (tPA), PLAT (gene 5327)
Nature of the assay: BSK_BE3C_tPA: BioMAP Diversity Plus: BE3C Assay for Tissue plasminogen activator (tPA) Biomarker Activity (AID 2283041).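 On outcome: tPA level quantified by ELISA one day after compound addition.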 As to conditions: primary human bronchial epithelial cells; actives raise or lower the signal. The method in brief:
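Gain- or loss-of-signal in tPA, measured by ELISA, derived by bidirectional fitting against DMSO. Cells: human primary bronchial epithelial; read at 24 h after chemical dosing.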

Read-out in assay [12]: Interleukin-8 (IL8), CXCL8 (gene 3576)
The assay can be described thus: BSK_CASM3C_IL8: BioMAP Diversity Plus: CASM3C Assay for Interleukin-8 (IL8) Biomarker Activity (AID 2283042).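 Further: IL-8 protein level quantified by ELISA.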 As to conditions: primary human coronary artery smooth muscle cells; actives raise or lower the signal.

Read-out in assay [13]: Human Leukocyte Antigen - DR isotype (HLADR), HLA-DRA (gene 3122)
The assay can be described thus: BSK_CASM3C_HLADR: BioMAP Diversity Plus: CASM3C Assay for Human Leukocyte Antigen - DR isotype (HLADR) Biomarker Activity (AID 2283043).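 Further: cell-surface HLA-DR protein level quantified by ELISA.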 As to conditions: primary human coronary artery smooth muscle cells; actives raise or lower the signal.

Read-out in assay [14]: Macrophage colony-stimulating factor (MCSF), CSF1 (gene 1435)
Nature of the assay: BSK_CASM3C_MCSF: BioMAP Diversity Plus: CASM3C Assay for Macrophage colony-stimulating factor (MCSF) Biomarker Activity (AID 2283044).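 Further: M-CSF protein amount quantified by ELISA after 24 h exposure.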 As to conditions: primary human coronary artery smooth muscle cells; actives raise or lower the signal.

Read-out in assay [15]: Low-density lipoprotein receptor (LDLR), LDLR (gene 3949)
The assay can be described thus: BSK_CASM3C_LDLR: BioMAP Diversity Plus: CASM3C Assay for Low-density lipoprotein receptor (LDLR) Biomarker Activity (AID 2283045).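 Further: LDLR protein level on the cell surface quantified by ELISA.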 As to conditions: primary human coronary artery smooth muscle cells; actives raise or lower the signal.

Read-out in assay [16]: Monocyte Chemoattractant Protein-1 (MCP1), CCL2 (gene 6347)
The assay can be described thus: BSK_CASM3C_MCP1: BioMAP Diversity Plus: CASM3C Assay for Monocyte Chemoattractant Protein-1 (MCP1) Biomarker Activity (AID 2283046).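 Further: MCP-1 level quantified by ELISA 24 h after dosing.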 As to conditions: primary human coronary artery smooth muscle cells; actives raise or lower the signal.

Assay [17] can be described thus: BSK_CASM3C_Proliferation: Cell Proliferation Assessment in the BioMAP Diversity Plus: CASM3C Assay (AID 2283047).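 Further: sulforhodamine B total protein stain as relative cell number at 560 nm; sub-confluent cells exposed 48 h before staining; fitted both ways against DMSO so gain or loss of cell number.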 As to conditions: primary human coronary artery smooth muscle cells.
Read-out in assay [18]: Monokine induced gamma interferon (MIG), CXCL9 (gene 4283)
The assay can be described thus: BSK_CASM3C_MIG: BioMAP Diversity Plus: CASM3C Assay for Monokine induced gamma interferon (MIG) Biomarker Activity (AID 2283048).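 Further: MIG protein level measured by ELISA.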 As to conditions: primary human coronary artery smooth muscle cells; actives raise or lower the signal.

Read-out in assay [19]: serum amyloid A (SAA), SAA1 (gene 6288)
The assay can be described thus: BSK_CASM3C_SAA: BioMAP Diversity Plus: CASM3C Assay for serum amyloid A (SAA) Biomarker Activity (AID 2283049).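 Further: SAA protein level quantified by ELISA.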 As to conditions: primary human coronary artery smooth muscle cells; actives raise or lower the signal.

A short description of assay [20]: BSK_CASM3C_SRB: Viability Assessment in the BioMAP Diversity Plus: CASM3C Assay (AID 2283050).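 Further: total protein by SRB staining as cytotoxicity measure in parallel cultures.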 As to conditions: primary human coronary artery smooth muscle cells.

Values joined by “and” are separate entries in the source; they are usually repeats but may differ in a detail not shown here. Equal values may be shown once. More than one record can exist for a structure, and the calls need not agree. Active and inactive are the calls of the source. How the source made its calls: active means hit-call score of the fitted dose curve at least 0.9, where 1 is the maximum; inactive means score below 0.9.

Consider `CCOCCOC(C)=O`, for which the outcome in assay [1], in assay [2], in assay [3], in [4], in [5] and in [6] was inactive. Moreover, the outcome in assay [7], in assay [8], in [9], in [10], in assay [11] and in assay [12] was inactive. Moreover, the result in assay [13], in assay [14], in [15], in [16], in assay [17] and in [18] was inactive. Also, the result in assay [19] and in assay [20] was inactive.

A word on the AC50: it is the midpoint of the concentration-response curve, whichever way the signal moves. As to `c1cc2ccc3cccc4ccc(c1)c2c34`, the outcome in [1], in [2], in assay [4], in [5], in assay [6] and in assay [7] was inactive. For the same compound, the outcome in assay [8], in assay [9], in [10], in assay [11], in assay [12] and in [13] was inactive. For the same compound, the result in assay [14], in [16], in assay [17], in [18], in assay [19] and in assay [20] was inactive. Further, the results for the AC50 in assay [3] and in assay [15] were 15.5 µM (active) and 9.87 µM (active), respectively.

Take `CCCCCCCCOC(=O)c1ccccc1C(=O)OCCCCCCCC`: the result in assay [1], in assay [2], in assay [3], in assay [4], in assay [5] and in assay [6] was inactive. The outcome in [7], in assay [8], in assay [9], in assay [10], in [11] and in [12] was inactive. For the same compound, the result in assay [13], in [14], in assay [15], in [16], in assay [17] and in assay [18] was inactive. Besides, the result in [19] and in assay [20] was inactive.

On to `COS(=O)(=O)OC`, for which the result in [1], in assay [2], in assay [3], in assay [4], in assay [5] and in [6] was inactive. The outcome in assay [7], in assay [8], in assay [9], in [10], in assay [11] and in assay [12] was inactive. Besides, the result in [13], in [14], in [15], in assay [16], in assay [17] and in [18] was inactive. The outcome in assay [19] and in [20] was inactive.

As to `Oc1c(Cl)c(Cl)c(Cl)c(Cl)c1Cl`, the AC50 is 11.6 µM (active) in assay [1]; 8.2 µM (active) and 20.6 µM (active) in [2]; 10.2 µM (active) and 21.5 µM (active) in assay [3]; 5.02 µM (active) and 5.67 µM (active) in assay [4]; 11.8 µM (active) and 30.3 µM (active) in [5]; 9.53 µM (active) in assay [6]. The AC50 is 1.18 µM (active) and 10.5 µM (active) in assay [7]; 4.12 µM (active) and 14.7 µM (active) in assay [8]; 7.14 µM (active) and 24.6 µM (active) in [9]; 2.56 µM (active) and 7.59 µM (active) in [11]; 2.09 µM (active) in assay [12]; 20 µM (active) in [13]. Moreover, the AC50 in [17] was 26.7 µM (active); in [20], 29.6 µM (active). The outcome in assay [1], in assay [6], in assay [10], in assay [12], in assay [13] and in assay [14] was inactive. In addition, the outcome in assay [15], in assay [16], in [17], in assay [18], in [19] and in assay [20] was inactive.
